# From the OligoGym collection
# Biological target: JMJD8
# Test: pooled miR-30 sensor sort-seq; sequence = guide strand
# Conditions: shRNA
# Further: reference of the scale not given here.
row,Sequence,sensor-assay potency score (higher = more potent)
1,TACAGCACCTCACCAGCCCGGA,-0.942
2,TACTGCTGCACGAACTCCGCGT,-0.255
3,TTTGTGGTAGGAGTAGGTGTTG,-1.04
4,TAGATCACTTCTGAGTACCCGG,-0.223
5,TAGCATGCCACCAGCGGTCGGG,-0.51
6,TACGACCGTAGATCACTTCTGA,0.324
7,TATACATAGTTTATGTTCCTGG,-0.256
8,TTGAGCGTAGCATGCCACCAGC,-0.983
9,TTATTGACGCATTCATCTCTGA,-0.0992
10,TTGTGGTAGGAGTAGGTGTTGG,-1.22
11,TATCTGTGTAATAAAATCCGTG,-0.911
12,TAGGAGTAGGTGTTGGCGGTGC,0.392

# Biological target: JOSD1
# Test: as above
# Conditions: shRNA
row,Sequence,sensor-assay potency score (higher = more potent)
1,TTTCCCAGCATGCTCTTCTTGT,-0.498
2,TCGAACACAGATCCAGTGCTGC,-0.708
3,TGATGTTTTAGAAACTTCCTGA,0.299
4,TAGAAACTTCCTGAGCTCGCTC,0.337
5,ATCTCTTGCAGCGTATCCCGGG,-0.409
